Assay [1] in a line: qHTS assay for small molecules that induce genotoxicity in human embryonic kidney cells expressing luciferase-tagged ATAD5 (AID 651632). Note: nearly all actives have a fitted effect of over 15% in size. In a few lines: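 ATAD5-luc HEK293T, 2,000 cells/well; cpd or DMSO pin-transferred; 16 hr, 37C/5% CO2; Amplite 30 min RT; luminescence.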
A general note: qHTS replaces the single test concentration by a dilution series.

Assay [2] is described as follows: qHTS assay for small molecules that induce genotoxicity in human embryonic kidney cells expressing luciferase-tagged ATAD5 - cell viability (AID 651634; calls by dose curve; note: nearly all actives have a fitted effect of over 25% in size). In a few lines: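 Fluorescence from CellTiter-Fluor, reporting protease activity within live cells, served as the viability read-out. HEK293T cells carrying luciferase-tagged ATAD5 had been treated with compound for 15.5 hr at 37C.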

A short description of assay [3]: qHTS assay for small molecule disruptors of the mitochondrial membrane potential - cell viability (AID 720634; calls by dose curve; note: nearly all actives have a fitted effect of over 20% in size; note: potency is the fitted concentration of half-maximal effect). In a few lines: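 Cells: HepG2, 2,000/well, attached overnight. Compound 1 hr, 37 C/5% CO2. +m-MPI dye, +CellTiter-Glo 30 min RT. Readout: luminescence (ATP).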
Assay [4] is described as follows: qHTS assay to test for compound auto fluorescence at 590 nm (red) in HepG2 cells (AID 720674). In a few lines:
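HepG2 cells, 2,000 per well in MEM with 10% FBS, attached overnight at 37 C, then got 23 nL compound or DMSO. After 1 hr at 37 C, 5% CO2, red fluorescence was read at 540/590 nm against Rose Bengal sodium as reference.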

The nature of assay [5]: qHTS assay to test for compound auto fluorescence at 535 nm (green) in HepG2 cells (AID 720675).
Assay [6] in a line: qHTS assay to test for compound auto fluorescence at 460 nm (blue) in HEK293 cells (AID 720678). Note: potency is the fitted concentration of half-maximal effect. Put shortly:
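HEK293 cells (2,000/well, medium with 10% dialyzed FBS) attached 4-5 hr, then exposed to compound overnight at 37C, 5% CO2. Blue fluorescence read at 405/460 nm, with triamterene as reference fluorophore.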

Assay [7] in a line: qHTS assay to test for compound auto fluorescence at 590 nm (red) in HEK293 cells (AID 720679). In a few lines:
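HEK293 cells (2,000/well, 10% dialyzed FBS) attached 4-5 hr, then dosed with compound or DMSO and incubated overnight at 37C, 5% CO2. Red fluorescence read at 540/590 nm, Rose Bengal sodium as reference fluorophore.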

Assay [8] can be described thus: qHTS assay to test for compound auto fluorescence at 535 nm (green) in HEK293 cells (AID 720680).
The nature of assay [9]: qHTS assay to test for compound auto fluorescence at 460 nm (blue) in HEK293 cell free culture (AID 720681). Note: potency is the fitted concentration of half-maximal effect. Put shortly:
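Compounds were added to cell-free DMEM with 10% FBS and fluorescence read directly. The blue channel used 405 nm excitation and 460 nm emission, with triamterene as the reference fluorophore.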

Assay [10] is described as follows: qHTS assay to test for compound auto fluorescence at 535 nm (green) in HEK293 cell free culture (AID 720682). In a few lines:
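Green-label autofluorescence (485 nm excitation, 535 nm emission) measured on compound added to cell-free culture medium (DMEM, 10% FBS). Output is expressed relative to fluorescein.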

The nature of assay [11]: qHTS assay to test for compound auto fluorescence at 590 nm (red) in HEK293 cell free culture (AID 720683). Put shortly:
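Cell-free wells of DMEM with 10% FBS received compound, and intrinsic fluorescence was read at excitation/emission 540/590 nm. Values expressed as equivalence to Rose Bengal sodium.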

The nature of assay [12]: qHTS assay to test for compound auto fluorescence at 590 nm (red) in HepG2 cell free culture (AID 720684). Put shortly: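 Compound was pinned into wells holding MEM with 10% FBS and no cells, and red fluorescence was read at Ex/Em 540/590 nm. Signal is expressed as auto fluorescence equivalency relative to Rose Bengal sodium.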
Assay [13] in a line: qHTS assay to test for compound auto fluorescence at 535 nm (green) in HepG2 cell free culture (AID 720686).
Assay [14] deals with Glucocorticoid receptor (Homo sapiens) (UniProt P04150). Briefly: qHTS assay to identify small molecule agonists of the glucocorticoid receptor (GR) signaling pathway (AID 720691; active = well fitted activation curve with a large enough effect in the signal ratio in the repeat runs, not every such curve was filed as active; the % refers to the signal ratio). Put shortly:
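Fluorescence intensity from LiveBLAzer B/G FRET substrate (2 h, room temperature) reports beta-lactamase expression driven by the glucocorticoid response element in GR-bla HeLa cells after 18 h compound exposure at 37 C.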

For assay [15] the target is unchanged. Kind of assay: qHTS assay to identify small molecule antagonists of the glucocorticoid receptor (GR) signaling pathway (AID 720692; active = well fitted inhibition curve with a large enough effect in the signal ratio in the repeat runs, not every such curve was filed as active; the % refers to the signal ratio; note: potency is the fitted concentration of half-maximal effect). In a few lines: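 HeLa GR-bla cells; cmpd + dex 5 nM final, 18 h 37 C; LiveBLAzer B/G FRET substrate 2 h RT; fluorescence intensity read. Antagonist mode, qHTS.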
The nature of assay [16]: qHTS assay for small molecule disruptors of the mitochondrial membrane potential (AID 720635). Note: potency is the fitted concentration of half-maximal effect. Put shortly:
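HepG2 cells exposed to compound 1 hr at 37C, then Mito-MPS dye 30 min. Ratio read of aggregate (540/590 nm) versus monomer (490/535 nm) fluorescence.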

A short description of assay [17]: qHTS assay to test for compound auto fluorescence at 460 nm (blue) in HepG2 cell free culture (AID 720685). Put shortly: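 Compound (23 nL) or DMSO pinned into cell-free MEM with 10% FBS; blue fluorescence read at 405/460 nm excitation/emission, expressed as auto-fluorescence equivalency to triamterene.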
The nature of assay [18]: qHTS assay to test for compound auto fluorescence at 460 nm (blue) in HepG2 cells (AID 720687). In a few lines: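 HepG2 cells in MEM with 10% FBS, attached overnight at 37 C, were exposed to compound or DMSO for 1 hr at 37 C, 5% CO2. Blue fluorescence was read at 405/460 nm, with triamterene as reference fluorophore.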

Where “and” joins values, the source holds several entries; their conditions need not be identical. Equal values may be shown once. Inconclusive results are not listed. A structure can be active in one record and inactive in another. Calls of active or inactive are those of the source. Unless noted, calls come from the whole dose curve; as a rule, active = well fitted curve in the direction sought with a large enough effect in the repeat runs; inconclusive = weak or mixed curves; inactive = no such curve, though single readings can be large; an effect the other way counts as inactive or inconclusive.
Tags give direction and shape of the fitted curve or compound fluorescence and quenching.

Chain of Glucocorticoid receptor (Homo sapiens) (P04150 whole entry, looked up): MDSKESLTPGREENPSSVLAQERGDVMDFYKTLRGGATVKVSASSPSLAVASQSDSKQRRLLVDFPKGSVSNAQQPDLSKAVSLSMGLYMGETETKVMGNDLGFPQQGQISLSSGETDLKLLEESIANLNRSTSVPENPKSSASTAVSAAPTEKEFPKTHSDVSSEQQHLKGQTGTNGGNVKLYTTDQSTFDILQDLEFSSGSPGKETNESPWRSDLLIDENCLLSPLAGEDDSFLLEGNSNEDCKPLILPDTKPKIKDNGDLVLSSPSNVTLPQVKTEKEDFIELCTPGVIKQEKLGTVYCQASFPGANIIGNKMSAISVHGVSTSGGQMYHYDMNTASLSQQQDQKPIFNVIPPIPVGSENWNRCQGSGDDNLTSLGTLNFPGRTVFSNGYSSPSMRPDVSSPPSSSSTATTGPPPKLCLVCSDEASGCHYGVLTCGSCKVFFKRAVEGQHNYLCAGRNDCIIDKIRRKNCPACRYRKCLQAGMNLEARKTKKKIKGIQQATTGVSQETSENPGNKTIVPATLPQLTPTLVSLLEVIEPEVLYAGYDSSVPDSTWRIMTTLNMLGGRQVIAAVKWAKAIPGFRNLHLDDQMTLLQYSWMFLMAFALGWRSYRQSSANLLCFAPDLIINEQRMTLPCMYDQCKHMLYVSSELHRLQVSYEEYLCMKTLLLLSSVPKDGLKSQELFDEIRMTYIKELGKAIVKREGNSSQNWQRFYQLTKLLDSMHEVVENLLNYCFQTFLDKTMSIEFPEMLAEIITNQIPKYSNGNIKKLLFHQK

As to `Cc1c(Cl)c(=O)oc2cc(OP(=O)(OCCCl)OCCCl)ccc12`, the Potency result in [1], in assay [2], in assay [3], in assay [14] and in assay [15] was “inactive” in each case. Moreover, the call in assay [4], in assay [5], in assay [7], in assay [8], in assay [10] and in assay [11] was inactive. The outcome in [12] and in assay [13] was inactive. Besides, the Potency in [6] is 12.6 µM [fluorescent] (active); in assay [9], 12.6 µM (active).

With `O=[N+]([O-])c1cc([N+](=O)[O-])c2ccccc2c1`, the Potency result in [1], in [2], in assay [6], in assay [17], in assay [18] and in assay [14] was “inactive” in each case. Further, in [16], the Potency was 10.9 µM (active). Further, the outcome in assay [4], in [5], in [7], in assay [8], in assay [11] and in assay [12] was inactive. Besides, in assay [13], the compound was called inactive.

As to `CC(=O)c1cc(C(C)(C)C)cc2c1CCC2(C)C`, the Potency result in assay [1], in assay [2], in [6], in assay [9], in [17] and in assay [18] was “inactive” throughout. Besides, in assay [14], the Potency result was “inactive”. Besides, the Potency in assay [16] is 30.6 µM (active). The compound was classed as inactive in [4], in assay [5], in assay [7], in assay [8], in assay [10] and in [11]. Also, the outcome in assay [12] and in assay [13] was inactive.

As for `CCCCCCCCCC[N+](C)(C)CCCCCCCCCC`, the Potency entry in assay [1], in assay [6], in [9], in [17] and in [18] was “inactive” throughout. Moreover, the Potency in [3] was 26.6 µM (active) and inactive; in assay [16], 8.41 µM (active) and 24.3 µM (active). The compound was classed as inactive in assay [4], in [5], in assay [7], in assay [8], in [10] and in [11]. For the same compound, the result in assay [12] and in assay [13] was inactive.

On to `ClC1=C(Cl)[C@]2(Cl)[C@@H]3[C@@H]4C[C@@H]([C@H]5O[C@@H]45)[C@@H]3[C@@]1(Cl)C2(Cl)Cl`, for which the Potency entry in assay [1], in assay [2], in [17], in [18] and in [14] was “inactive” in each case. Also, the Potency in assay [16] is 19.3 µM (active); in [15], 36.7 µM (active). Further, the result in [4], in assay [5], in assay [7], in [8], in assay [10] and in assay [11] was inactive. The result in assay [12] and in assay [13] was inactive.

Consider `CCCCCCCCCCCCBr`, for which the Potency entry in assay [1], in assay [2], in assay [6], in [17], in assay [18] and in assay [14] was “inactive” throughout. Besides, in [15], the Potency result was “inactive”. Besides, the Potency in assay [16] was 27.3 µM (active). For the same compound, the result in assay [4], in [5], in assay [7], in [8], in assay [10] and in assay [11] was inactive. Moreover, the compound was classed as inactive in assay [12] and in assay [13].

For `ClC(Cl)=C(c1ccc(Cl)cc1)c1ccc(Cl)cc1`, the Potency result in assay [1], in assay [2], in assay [3], in assay [6], in [9] and in [17] was “inactive” throughout. In addition, the Potency entry in assay [18], in [14] and in assay [15] was “inactive” throughout. In addition, the Potency in [16] was 22.2 µM (active) and 24.3 µM (active). For the same compound, the outcome in [4], in assay [5], in assay [7], in assay [8], in assay [10] and in [11] was inactive. In addition, the compound was classed as inactive in assay [12] and in assay [13].

(Values after PubChem BioAssay (Tox21).)
